Bioassay records from PubChem.
In the library only some 0.92% were active in any assay of this set; here they are far more common.
TDP1 inh = TDP1 (human) enzyme inhibition. Q9NUW8. recombinant TDP1, AlphaScreen DNA substrate cleavage. Potency, µM (titrated, usually from 130 µM), hits mostly inhibitors. 350,000 tested, 0.28% active. AID 485290; also: nearly all actives have a fitted effect of over 40% in size
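Compounds were preincubated with Tdp1 (1 nM final) for 15 min at room temperature before substrate (15 nM final) started a 5 min reaction; beads (10 ug/ml final) were then added for 10 min before AlphaScreen detection.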
BLM inh-1 = Bloom syndrome helicase (human) inhibition; P54132; recombinant BLM DNA unwinding, fluorescence dequenching; 350,000 tested, 0.2% active; AID 2528; Potency, µM (titrated, usually from 56.1 µM), actives largely listed as inhibitors; also: nearly all actives have a fitted effect of over 35% in size
RECQ1 inh-1 = RECQ1 (human) helicase inhibition; P46063; RECQ1 DNA unwinding, red fluorescence kinetic read; Potency, µM (doses to about 57.3 µM), usual class: inhibitors; 240,000 tested, 0.54% active; AID 2549; also: nearly all actives have a fitted effect of over 30% in size
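RECQ1T1 50 nM; forked duplex (20 bp + 30-nt ss tails) 200 nM, ATP 2 mM final; pH 8.0, 2 mM MgCl2, 2.5 ug/ml poly(dI-dC); 15 min compound preincubation; discontinuous kinetic read over 2 h at RT.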
FEN1 inh = blocks human flap endonuclease 1; P39748; Recombinant FEN1 flap cleavage, fluorescence, 15 min; Potency, µM (highest dose often 114 µM), actives largely listed as inhibitors; 390,000 tested, 0.35% active; AID 588795; also: nearly all actives have a fitted effect of over 65% in size
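Steps: FEN1 (10 nM) dispensed; compound added by pin tool; 15 min at room temperature; substrate added to 50 nM final; reads at 0 min and 15 min; data normalized and fitted (four-parameter Hill).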
APE1 inh = APE1 (human) endonuclease inhibition; P27695; recombinant APE1, TAMRA/BHQ-2 abasic DNA cleavage fluorescence; Potency, µM (top dose mostly 65.8 µM), most hits filed as inhibitors; 350,000 tested, 0.35% active; AID 2517; also: nearly all actives have a fitted effect of over 55% in size
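Endonuclease cleavage of a quenched abasic-site DNA duplex (50 nM) by APE1 (0.75 nM) was tracked by TAMRA dequenching. Compounds were preincubated with enzyme 15 min at room temperature; data normalized to buffer-only and DMSO wells plus NSC13755 control.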
BLM inh-2 = BLM (human) helicase inhibition, confirmation | shares compounds with BLM inh-1 | BLM DNA unwinding, fluorescence quenching, biochemical | 220 tested, 40% active | AID 2585 | Potency, µM, most hits filed as inhibitors;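 also: strand separation dequenches TAMRA so unwinding raises red fluorescence; series mostly up to about 69 µM; nearly all actives have a fitted effect of over 45% in size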
RECQ1 conf = confirmation of human RECQ1 helicase inhibitors. RECQ1 helicase DNA unwinding, fluorescence. shares compounds with RECQ1 inh-1. Potency, µM (series often up to 229 µM), most hits filed as inhibitors. 610 tested, 28% active; also: nearly all actives have a fitted effect of over 45% in size
RECQ1 ADP FP = counter-screen for RECQ1 inhibitors: ADP displacement. ADP fluorescence polarization displacement counterscreen. 530 tested, 27% active. shares compounds with RECQ1 inh-1. Potency, µM (highest dose often 228 µM), actives largely listed as inhibitors. AID 2711; also: nearly all actives have a fitted effect of over 45% in size
RECQ1 inh-2 = confirmation of human RECQ1 helicase inhibitors; shares compounds with RECQ1 inh-1; recombinant RECQ1 DNA unwinding, red fluorescence; Potency, µM (highest dose often 119 µM), hits mostly inhibitors; 1,100 tested, 15% active; AID 504841; also: nearly all actives have a fitted effect of over 50% in size
Of the large screens only hits and unclear results are named; the others gave an inactive call (follow-up assays come after a bar, where shown). Calls follow the shape of the dose curve; as a rule, active = well fitted curve in the direction sought with a large enough effect; inconclusive = small, poorly fitted or top-dose-only effect, or another doubt; inactive = no such curve, though single readings can be large; an effect the other way counts as inactive or inconclusive.

C[C@H](CCCC(C)(C)O)[C@H]1CC[C@H]2[C@@H]3CC=C4C[C@@H](O)CC[C@]4(C)[C@H]3CC[C@]12C	none (no result: TDP1 inh, RECQ1 inh-1, FEN1 inh, APE1 inh)
O=C(O)CCCCCN1C(=O)/C(=C\c2cn(-c3ccccc3)nc2-c2cccs2)SC1=S	BLM inh-1 16µM (no result: TDP1 inh) | BLM inh-2 32µM | RECQ1 conf inactive
O=C(NCc1cn(-c2ccccc2)nc1-c1ccccc1)c1ccc([N+](=O)[O-])cc1	none
COc1cccc(OC)c1-c1nn2c(-c3cc(-c4ccccc4)n[nH]3)nnc2s1	BLM inh-1 28µM, RECQ1 inh-1 11µM, FEN1 inh 28µM, APE1 inh inconclusive | BLM inh-2 inconclusive | RECQ1 ADP FP inactive
O=C(C[n+]1cc(Br)cc2ccccc21)c1ccc(O)c(O)c1	none (no result: TDP1 inh, BLM inh-1, RECQ1 inh-1, APE1 inh)
O=c1[nH]c(Nc2ccc(F)cc2)cc2ccccc12	BLM inh-1 32µM, RECQ1 inh-1 inconclusive | BLM inh-2 inconclusive | RECQ1 inh-2 inactive
COc1ccccc1CNc1ncnc2ccc(-c3cccc(NS(C)(=O)=O)c3)cc12	none (no result: TDP1 inh, FEN1 inh)
Cc1ccc(-c2nn3c(C)nnc3s2)cc1NC(=O)c1ccc(-c2cccc(Cl)c2)o1	RECQ1 inh-1 13µM, FEN1 inh inconclusive | BLM inh-2 inactive | RECQ1 ADP FP inactive | RECQ1 inh-2 inconclusive
CC(C)CN(C(=O)COC(=O)c1ccc(-c2ccccc2)cc1)C1CCS(=O)(=O)C1 (configuration not stated)	none
CCOc1ccc2[nH]c(=O)c(C(c3nnnn3Cc3ccco3)N3CCN(C)CC3)cc2c1 (configuration not stated)	BLM inh-1 1.1µM, RECQ1 inh-1 7.1µM, APE1 inh inconclusive | BLM inh-2 inactive | RECQ1 conf inactive | RECQ1 ADP FP 45µM | RECQ1 inh-2 inactive
Oc1ccc(NCc2cccc(OCc3ccc(F)cc3)c2)cc1	BLM inh-1 14µM, RECQ1 inh-1 inconclusive, FEN1 inh inconclusive | BLM inh-2 inconclusive | RECQ1 inh-2 inactive
Cc1nnc(N2CCC(C(=O)NCc3ccc(F)cc3)CC2)c2nn(-c3ccc(Cl)cc3)c(C)c12	none (no result: RECQ1 inh-1, APE1 inh)
COc1cc(NC(=O)CCCN2C(=O)CCn3nc(-c4cn(C)c5ccccc45)cc32)cc(OC)c1	none (no result: RECQ1 inh-1, APE1 inh)
Cc1cccc(N2CCC(N3CCN(C4CCCCC4)C(CCO)C3)CC2)c1C (configuration not stated)	BLM inh-1 14µM, RECQ1 inh-1 inconclusive, APE1 inh 22µM | BLM inh-2 inactive | RECQ1 inh-2 inactive
CCCN(C(=O)c1cc2c(s1)CCC2)c1c(N)n(Cc2ccccc2)c(=O)[nH]c1=O	BLM inh-1 14µM, RECQ1 inh-1 22µM, APE1 inh inconclusive (no result: TDP1 inh) | BLM inh-2 inconclusive | RECQ1 conf 40µM | RECQ1 ADP FP inactive | RECQ1 inh-2 inactive
O=C1CC(=O)N(Cc2cccs2)C(=O)N1	none
O=c1[nH]nc(CNc2ccc(O)cc2)c2ccccc12	BLM inh-1 35µM, RECQ1 inh-1 14µM, APE1 inh inconclusive | BLM inh-2 inactive | RECQ1 conf inactive | RECQ1 ADP FP 40µM | RECQ1 inh-2 inactive
Cc1c(O)ccc(/C=N/Nc2nc(-c3cccnc3)nc3ccccc23)c1O	BLM inh-1 inconclusive, RECQ1 inh-1 20µM, FEN1 inh inconclusive | BLM inh-2 24µM | RECQ1 conf inconclusive | RECQ1 ADP FP inactive
CCN(N=O)c1ccc(/C=C/c2ccnc3ccccc23)cc1	none (no result: TDP1 inh, BLM inh-1, RECQ1 inh-1, APE1 inh)
Oc1ccc([C@@H]2CNCCc3c2cc(O)c(O)c3Cl)cc1	BLM inh-1 inconclusive, RECQ1 inh-1 inconclusive, APE1 inh inconclusive (no result: FEN1 inh) | BLM inh-2 inconclusive | RECQ1 conf inconclusive | RECQ1 ADP FP 7.1µM
CC(C)(C)c1ccc(NC(=O)COC(=O)c2ccccc2OCC(=O)Nc2ccc(Br)cc2)cc1	none (no result: TDP1 inh, BLM inh-1, RECQ1 inh-1, APE1 inh)
